Screening results (PubChem BioAssay)
Most compounds without a hit are left out; they make up all but 9.4% or so of the library.
NPC1 prom act = activates the NPC1 promoter; Huh7 NPC1 promoter luciferase reporter, 24 h; Potency, µM (top dose mostly 9.22 µM), for inactives: at the top dose activation, usual class: activators; 320,000 tested, 2.4% active; also: % of control where 0% means no effect; nearly all actives have a fitted effect of over 60% in size
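Luminescence from an NPC1 promoter-driven luciferase reporter in stably transfected Huh7 cells was measured after 24 h compound treatment at 37 °C, followed by 10 min ambient incubation with luciferase detection reagent.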
SMN2 splice enh = enhancers of SMN2 splice variant expression. Potency, µM (titrated, usually from 46.1 µM), without a hit: top-dose activity change, positive = activation, usual class: activators. HEK293 SMN2-luciferase splicing reporter, luminescence, 30-36 h. 210,000 tested, 2.8% active; also: % of control where 0% means no effect; nearly all actives have a fitted effect of over 55% in size
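qHTS luciferase splicing reporter: luminescence rises when SMN2 exon 7 is included in transfected HEK293 cells. Compound exposure lasted 30-36 h at 37C, with 4.5 mM final sodium butyrate as control, followed by a ONE-Glo read.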
Rab9 prom act = activates the Rab9 promoter; Huh7 Rab9 promoter-luciferase reporter, luminescence, 24 h; Potency, µM (titrated, usually from 9.22 µM), for inactives: at the top dose activation, negative = inhibition, usual class: activators; 320,000 tested, 2.8% active; AID 485297; also: % of control where 0% means no effect; nearly all actives have a fitted effect of over 60% in size
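Quantitative HTS format; Huh7 Rab9-luciferase reporter cells (1500/well) receive compound 2 h post-plating, incubate 24 h at 37 °C, then get luciferase reagent for 10 min before luminescence reading.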
ELG1 repair inh = blocks ELG1-dependent DNA repair in HEK293T cells; HEK293T ELG1-luciferase reporter, luminescence, 16 h; DNA damage induced by 5-fluorouridine; Potency, µM (top dose mostly 46.1 µM), inactives show top-dose activity change, negative = inhibition, actives largely listed as inhibitors; 330,000 tested, 2.3% active; AID 504467; also: % is scaled to controls: 0 for no effect and ±100 for the full control effect; nearly all actives have a fitted effect of over 55% in size
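Step one: seed 2,000 cells per well. Step two: pin-transfer compound or DMSO alongside 5-fluorouridine. Step three: incubate 16 hr, 37 °C, 5% CO2. Step four: add ONE-Glo, wait 30 min, read luminescence.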
FLuc modulator = inhibits or activates purified firefly luciferase, miR-21 counter-screen; P08659; purified FLuc, Km substrates, luminescence inhibition; Potency, µM (titrated, usually from 57.5 µM), inactives show at the highest dose activity change, negative = inhibition, most hits filed as inhibitors; 360,000 tested, 6.9% active; AID 588342;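 also: plate controls were vehicle for no effect and reference inhibitor for full effect; nearly all actives have a fitted effect of over 55% in size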
Target sequence (P08659 whole entry, looked up): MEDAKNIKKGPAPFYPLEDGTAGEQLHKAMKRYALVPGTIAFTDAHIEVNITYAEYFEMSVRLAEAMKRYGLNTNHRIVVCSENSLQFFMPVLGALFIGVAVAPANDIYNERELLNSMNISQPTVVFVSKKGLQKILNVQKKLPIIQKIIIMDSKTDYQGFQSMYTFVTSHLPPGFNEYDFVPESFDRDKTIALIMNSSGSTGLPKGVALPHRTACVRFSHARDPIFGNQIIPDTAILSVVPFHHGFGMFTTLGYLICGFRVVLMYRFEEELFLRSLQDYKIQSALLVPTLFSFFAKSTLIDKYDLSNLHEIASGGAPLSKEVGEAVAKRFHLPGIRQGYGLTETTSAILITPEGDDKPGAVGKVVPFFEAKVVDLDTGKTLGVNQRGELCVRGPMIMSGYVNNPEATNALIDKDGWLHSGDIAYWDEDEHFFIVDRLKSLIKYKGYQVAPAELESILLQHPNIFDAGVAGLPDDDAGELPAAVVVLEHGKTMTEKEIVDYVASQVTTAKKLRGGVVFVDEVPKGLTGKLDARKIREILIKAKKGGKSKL
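Purified P. pyralis luciferase, 10 nM final, with Km-level 10 uM D-luciferin and 10 uM ATP in 50 mM Tris acetate pH 7.5, 10 mM Mg acetate, 0.01% Tween-20, 0.05% BSA; 6-point qHTS titration about 60 µM downward; luminescence read.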
ELG1 genotox = genotoxicity induction in ELG1-luciferase HEK293T cells | HEK293T ELG1-luciferase reporter, luminescence, 16 h | Potency, µM (top dose mostly 46 µM), for the others: top-dose activity change, positive = activation, actives largely listed as activators | 330,000 tested, 1.3% active; also: % of control where 0% means no effect; nearly all actives have a fitted effect of over 60% in size
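After overnight (16 hr) compound treatment at 37 °C, ELG1-luciferase HEK293T cells were lysed with ONE-Glo; luminescence quantified 30 min later at room temperature.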
An asterisk follows results filed as active; ? = inconclusive; nt = no result given; [ ] = another dose, or the depositor's remark. Calls follow the shape of the dose curve; as a rule, active = well fitted curve in the direction sought with a large enough effect; inconclusive = small, poorly fitted or top-dose-only effect, or another doubt; inactive = no such curve, though single readings can be large; an effect the other way counts as inactive or inconclusive. Potency is read from the fitted curve at half-maximal effect.

SMILES | NPC1 prom act | SMN2 splice enh | Rab9 prom act | ELG1 repair inh | FLuc modulator | ELG1 genotox
CC(C)c1ccc(OC(=O)c2cc(-c3ccc4c(c3)OCCO4)on2)cc1 | nt | nt | nt | nt | -19% | nt
COc1ccc(NC(=O)Nc2cccs2)cc1Cl | ? | nt | ? | ? | 8.5µM* | ?
COC(=O)c1ccc(C(NC(=O)OCc2ccccc2)/C(=C/[C@@H](C)C(=O)NC2CCCCC2)c2cccnc2)cc1 (some centres not stated) | nt | -5% | nt | nt | nt | nt
O=C(NC(=S)Nc1ccccn1)c1cccc([N+](=O)[O-])c1 | 1.3µM* | nt | 1.6µM* | ? | 24µM* | ?
CCCCOc1ccc(C(=O)Nc2cc(-c3ccc(C)cc3)no2)cc1 | nt | 4% | nt | nt | 5% | nt
COc1cccc(C(=O)NCC(=O)N/N=C/c2ccc3c(c2)OCO3)c1 | 3% | nt | 1% | ? | 24µM* | 6%
COc1ccc(C(=O)Cc2cc(OC)c(OC)cc2[N+](=O)[O-])c(OC)c1 | 17% | 0% | 22% | 8% | 17µM* | 4%
COc1ccc(NC(=O)c2ccc(NC(=O)CSc3nccc(=O)[nH]3)cc2)cc1 | 17% | nt | 3% | ? | 15µM* | 8%
CCCN(CCC)c1nn2c(=O)c(C(=O)NCc3cc(Br)ccc3OC)cnc2s1 | nt | nt | nt | nt | -15% | nt
CCOc1ccccc1C(=O)Oc1c(S(=O)(=O)c2ccc(C)cc2)c(C)nn1-c1ccccc1 | nt | -1% | nt | nt | ? | nt
Cc1ccc2c(Cl)c(C(=O)NCCc3ccccc3)sc2c1 | 3.5µM* | 16µM* | 2.5µM* | ? | 6µM* | ?
COc1cccc(CNC(=O)CCc2c(C)nc3c(c2C)c(=O)n(C)c(=O)n3C)c1 | nt | -7% | nt | nt | -9% | nt
Cc1ccccc1Cn1c(=O)n(-c2ccc(Cl)cc2)c(=O)c2c3c(sc21)CCCC3 | nt | 21% | nt | nt | -1% | nt
O=C(NCc1ccco1)c1cc(-c2ccncc2)nc2ccccc12 | -3% | -5% | 9% | ? | -9% | -3%
COc1ccc(NC(=O)C(=O)c2cn(CC(=O)N3CCCC3)c3ccccc23)c(OC)c1 | ? | nt | ? | ? | 4.8µM* | ?
CCN(CC)c1ccc2nc3ccc(N)cc3[n+](-c3ccccc3)c2c1 | -36% | nt | -34% | ? | 13µM* | -3%
O=C(Nc1ccc2c(c1)OCO2)C(=O)c1c[nH]c2ccccc12 | 0.4µM* | nt | 0.71µM* | ? | 0.67µM* | 1.8µM*
CCn1c(=O)n(CC)c2cc(N3CCCC3)c(NC(=O)c3cccc(Cl)c3)cc21 | -6% | nt | -9% | ? | 1% | -10%
CN(C)CC(CN(C)C)c1ccccn1 | nt | -4%[9.22 µM] | nt | nt | nt | nt
CCCCc1ccc(-n2nc3cc(C)c(NC(=O)c4ccc(C#N)cc4F)cc3n2)cc1 | nt | -5% | nt | nt | -2% | nt
COc1ccc(N=NC2=C(O)CC(C)(C)CC2=O)c(OC)c1 | 7% | 7% | 14% | 0% | ? | 7%
CCCCN(c1ccccc1)c1ncnc(N)c1[N+](=O)[O-] | 8% | -18% | -1% | 2.6µM* | -1% | -13%
COC(=O)c1ccc(Cl)c(NC(C)=O)c1 | 0% | 4% | -2% | 10% | 0% | 1%
O=C(NCCc1cccs1)C1CC(c2ccc([N+](=O)[O-])cc2)=NO1 (configuration not stated) | 3.5µM* | ? | 2.5µM* | ? | 13µM* | ?
O=C(CSc1nnc(Nc2ccccc2)s1)NN1C(=O)NC2(CCCCC2)C1=O | 3% | -6% | -6% | 0% | 19µM* | 1%
Cc1c(CCC(=O)NCc2ccc(F)cc2)c(=O)oc2cc(O)ccc12 | nt | nt | nt | nt | 3% | nt
Cc1cccc(N2CCN(C(=O)C3CCN(c4ncnc5c4nc4n5CCCCC4)CC3)CC2)c1C | -13% | nt | -16% | ? | ? | -17%
Cc1ccc(NC(=O)/C=C/c2ccco2)nc1 | ? | 14µM* | 22% | ? | 6µM* | 4.1µM*
